# Experimental data as given in PubChem BioAssay (NCI).
# The panel holds about 79,000 compounds, 15% with a hit somewhere; the sample as a whole holds those more often. Values without a mark were called inactive. Calls of active or inactive are those of the source. Rule as the data show it: active = growth inhibition above about 70%; inactive = the rest.
# Tests used:
# [1] = NCI Yeast Anticancer Drug Screen. Data for the rad52 strain (AID 147);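 also: 0% = growth of vehicle-treated control cultures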; conditions: S. cerevisiae rad52 mutant growth inhibition, stronger effect = higher value
# Summary of the method: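 Compounds are applied to a genetically defined yeast strain lacking normal DNA damage repair, and inhibition of growth is expressed relative to cultures given vehicle only.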
# [2] = NCI Yeast Anticancer Drug Screen. Data for the wt1 strain (AID 149);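 also: 0% = growth of vehicle-treated wt1 cultures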; conditions: S. cerevisiae wt1 strain (SPY 50644) growth inhibition, stronger effect = higher value
# Summary of the method: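 Compounds are added to wt1 yeast cultures. Growth is then measured. Inhibition is expressed relative to vehicle-treated controls.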
# [3] = NCI Yeast Anticancer Drug Screen. Data for the rad50EPP+ strain (AID 151);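 also: 0% = growth of vehicle-treated control cultures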; conditions: S. cerevisiae rad50 mutant strain, stronger effect = higher value
# Summary of the method: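 Compounds were applied to the rad50EPP+ yeast strain, which bears a defined DNA repair alteration, and growth inhibition was determined relative to vehicle-treated cultures.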
# [4] = NCI Yeast Anticancer Drug Screen. Data for the mgt1 strain (AID 153); conditions: S. cerevisiae mgt1 mutant growth inhibition, stronger effect = higher value
# Summary of the method: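 Strain: mgt1 yeast, one of a set carrying defined DNA damage repair or cell cycle control alterations. Compound-treated growth compared with vehicle.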
# [5] = NCI Yeast Anticancer Drug Screen. Data for the rad50 strain (AID 155);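 also: 0% = growth of vehicle-only cultures of the same strain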; conditions: S. cerevisiae rad50 strain growth inhibition, stronger effect = higher value
# Summary of the method: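 Inhibition values express reduced yeast growth in compound-treated cultures relative to vehicle-treated controls.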
# [6] = NCI Yeast Anticancer Drug Screen. Data for the mec2-1 strain (AID 157); conditions: S. cerevisiae mec2-1 strain, stronger effect = higher value
# Summary of the method: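 Strain: mec2-1 (DNA repair/cell cycle alteration). Compound exposure, then growth measured; inhibition expressed relative to vehicle.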
# [7] = NCI Yeast Anticancer Drug Screen. Data for the sgs1 mgt1 strain (AID 161);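 also: 0% = growth of cultures given vehicle only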; conditions: S. cerevisiae sgs1 mgt1 strain, stronger effect = higher value
# Summary of the method: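 Test agents were incubated with a DNA-repair-mutant yeast strain. Growth was then read and compared against vehicle-treated controls.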
# [8] = NCI Yeast Anticancer Drug Screen. Data for the CLN2oe strain (AID 163);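 also: 0% = growth of vehicle-only control cultures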; conditions: S. cerevisiae CLN2oe strain, stronger effect = higher value
# Summary of the method: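 Growth of a genetically modified yeast strain is measured after compound exposure and compared with cultures given vehicle alone.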
# [9] = NCI Yeast Anticancer Drug Screen. Data for the cln2 rad14 strain (AID 165);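 also: 0% = growth equal to vehicle treated cultures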; conditions: S. cerevisiae cln2 rad14 strain, stronger effect = higher value
# Summary of the method: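 Compounds are applied to the cln2 rad14 yeast strain, and growth is then compared with that of vehicle-treated cultures to give inhibition.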
# [10] = NCI Yeast Anticancer Drug Screen. Data for the bub3 strain (AID 167); conditions: S. cerevisiae bub3 mutant strain, stronger effect = higher value
# Summary of the method: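 Steps: expose the mutant yeast strain to compound; grow alongside vehicle-treated cultures; measure growth; express inhibition against the vehicle cultures.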
# [11] = NCI Yeast Anticancer Drug Screen. Data for the wt2 strain (AID 169);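 also: 0% = growth of vehicle-treated yeast cultures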; conditions: S. cerevisiae wt2 strain growth inhibition, stronger effect = higher value
# Summary of the method: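 This strain belongs to a panel of yeast strains with defined genetic alterations in DNA damage repair or cell cycle control. Compounds are applied, and growth inhibition is measured against vehicle-treated cultures.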
# [12] = NCI Yeast Anticancer Drug Screen. Data for the mlh1 strain (AID 171);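 also: 0% = growth of vehicle-treated control cultures of the same strain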; conditions: S. cerevisiae mlh1 strain growth inhibition, stronger effect = higher value
# Summary of the method: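 Growth of the mutant yeast strain after compound exposure, expressed as inhibition relative to vehicle-only controls.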
# [13] = NCI Yeast Anticancer Drug Screen. Data for the sgs1 strain (AID 173);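 also: 0% = growth of vehicle-only control cultures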; conditions: S. cerevisiae sgs1 mutant, stronger effect = higher value
# Summary of the method: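 Growth of a yeast strain bearing a defined genetic alteration is measured after compound treatment. Inhibition is expressed relative to vehicle-only controls.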
# [14] = NCI Yeast Anticancer Drug Screen. Data for the mlh1 rad18 strain (AID 175); conditions: S. cerevisiae mlh1 rad18 strain growth inhibition, stronger effect = higher value
# Summary of the method: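 Read-out is yeast growth inhibition, calculated against vehicle-only controls. The compound was applied to a strain engineered with DNA damage repair alterations.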
# [15] = NCI Yeast Anticancer Drug Screen. Data for the rad14 strain (AID 159);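 also: 0% = growth of vehicle-treated control cultures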; conditions: S. cerevisiae rad14 strain growth inhibition, stronger effect = higher value
# Summary of the method: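 A mutant yeast strain defective in DNA damage repair is treated with compound; inhibition of its growth is scored against untreated, vehicle-exposed cultures.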
# [16] = NCI Yeast Anticancer Drug Screen. Data for the rad18 strain (AID 177); conditions: S. cerevisiae rad18 mutant growth inhibition, stronger effect = higher value
# Summary of the method: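 Growth of the mutant yeast strain after compound exposure, normalised to vehicle-only cultures.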
# [17] = at 5.0 µM (retest, dose inferred, filed as 0.5)
# [18] = at 50.0 µM (retest, dose inferred, filed as 5.0)
compound,measurement,setting,value
CCN(CC)CCNc1ccc2ncn3c4cc(OC)c(OC)c(=O)c4c(O)c1c23,growth inhibition,[1]; at 1.2 µM,15%
same,growth inhibition,[1]; at 3.7 µM,14%
same,growth inhibition,[1]; at 11.0 µM,40%
same,growth inhibition,[1]; at 33.0 µM,36%
same,growth inhibition,[1]; at 100.0 µM,59%
same,growth inhibition,[2]; at 1.2 µM,-82%
same,growth inhibition,[2]; at 3.7 µM,1%
same,growth inhibition,[2]; at 11.0 µM,2%
same,growth inhibition,[2]; at 33.0 µM,4%
same,growth inhibition,[2]; at 100.0 µM,6%
same,growth inhibition,[3]; at 1.2 µM,1%
same,growth inhibition,[3]; at 3.7 µM,3%
same,growth inhibition,[3]; at 11.0 µM,11%
same,growth inhibition,[3]; at 33.0 µM,20%
same,growth inhibition,[3]; at 100.0 µM,26%
same,growth inhibition,[4]; at 1.2 µM,1%
same,growth inhibition,[4]; at 3.7 µM,2%
same,growth inhibition,[4]; at 11.0 µM,3%
same,growth inhibition,[4]; at 33.0 µM,4%
same,growth inhibition,[4]; at 100.0 µM,7%
same,growth inhibition,[5]; at 1.2 µM,5%
same,growth inhibition,[5]; at 3.7 µM,15%
same,growth inhibition,[5]; [17],2%
same,growth inhibition,[5]; at 11.0 µM,30%
same,growth inhibition,[5]; at 33.0 µM,46%
same,growth inhibition,[5]; [18],-3%
same,growth inhibition,[5]; at 50.0 µM,65.5%
same,growth inhibition,[5]; at 100.0 µM,66%
same,growth inhibition,[6]; at 1.2 µM,-2%
same,growth inhibition,[6]; at 3.7 µM,-1%
same,growth inhibition,[6]; [17],-3%
same,growth inhibition,[6]; at 11.0 µM,0%
same,growth inhibition,[6]; at 33.0 µM,8%
same,growth inhibition,[6]; [18],-12%
same,growth inhibition,[6]; at 50.0 µM,23.5%
same,growth inhibition,[6]; at 100.0 µM,11%
same,growth inhibition,[7]; [17],10%
same,growth inhibition,[7]; [18],17%
same,growth inhibition,[7]; at 50.0 µM,12.8%
same,growth inhibition,[8]; at 1.2 µM,-6%
same,growth inhibition,[8]; at 3.7 µM,-4%
same,growth inhibition,[8]; at 11.0 µM,0%
same,growth inhibition,[8]; at 33.0 µM,-2%
same,growth inhibition,[8]; at 100.0 µM,5%
same,growth inhibition,[9]; [17],-5%
same,growth inhibition,[9]; [18],48%
same,growth inhibition,[9]; at 50.0 µM,26.4%
same,growth inhibition,[10]; at 1.2 µM,-1%
same,growth inhibition,[10]; at 3.7 µM,-3%
same,growth inhibition,[10]; [17],11%
same,growth inhibition,[10]; at 11.0 µM,0%
same,growth inhibition,[10]; at 33.0 µM,-2%
same,growth inhibition,[10]; [18],16%
same,growth inhibition,[10]; at 50.0 µM,11.8%
same,growth inhibition,[10]; at 100.0 µM,4%
same,growth inhibition,[11]; at 1.2 µM,-3%
same,growth inhibition,[11]; at 3.7 µM,0%
same,growth inhibition,[11]; at 11.0 µM,1%
same,growth inhibition,[11]; at 33.0 µM,1%
same,growth inhibition,[11]; at 100.0 µM,2%
same,growth inhibition,[12]; at 1.2 µM,-1%
same,growth inhibition,[12]; at 3.7 µM,0%
same,growth inhibition,[12]; at 11.0 µM,1%
same,growth inhibition,[12]; at 33.0 µM,3%
same,growth inhibition,[12]; at 100.0 µM,7%
same,growth inhibition,[13]; at 1.2 µM,0%
same,growth inhibition,[13]; at 3.7 µM,5%
same,growth inhibition,[13]; at 11.0 µM,3%
same,growth inhibition,[13]; at 33.0 µM,4%
same,growth inhibition,[13]; at 100.0 µM,5%
same,growth inhibition,[14]; [17],38%
same,growth inhibition,[14]; [18],-10%
same,growth inhibition,[14]; at 50.0 µM,20.3%
Oc1ccc(O)c(Cc2ccccc2)c1,growth inhibition,[1]; at 1.2 µM,21%
same,growth inhibition,[1]; at 3.7 µM,48%
same,growth inhibition,[1]; at 11.0 µM,89% (active)
same,growth inhibition,[1]; at 33.0 µM,97% (active)
same,growth inhibition,[1]; at 100.0 µM,99% (active)
same,growth inhibition,[2]; at 1.2 µM,6%
same,growth inhibition,[2]; at 3.7 µM,14%
same,growth inhibition,[2]; at 11.0 µM,29%
same,growth inhibition,[2]; at 33.0 µM,50%
same,growth inhibition,[2]; at 100.0 µM,93% (active)
same,growth inhibition,[3]; at 1.2 µM,56%
same,growth inhibition,[3]; at 3.7 µM,88% (active)
same,growth inhibition,[3]; at 11.0 µM,95% (active)
same,growth inhibition,[3]; at 33.0 µM,98% (active)
same,growth inhibition,[3]; at 100.0 µM,99% (active)
same,growth inhibition,[4]; at 1.2 µM,4%
same,growth inhibition,[4]; at 3.7 µM,13%
same,growth inhibition,[4]; at 11.0 µM,37%
same,growth inhibition,[4]; at 33.0 µM,78% (active)
same,growth inhibition,[4]; at 100.0 µM,99% (active)
same,growth inhibition,[5]; at 1.2 µM,37%
same,growth inhibition,[5]; at 3.7 µM,87% (active)
same,growth inhibition,[5]; [17],77% (active)
same,growth inhibition,[5]; at 11.0 µM,97% (active)
same,growth inhibition,[5]; at 33.0 µM,99% (active)
same,growth inhibition,[5]; [18],97% (active)
same,growth inhibition,[5]; at 50.0 µM,79.3% (active)
same,growth inhibition,[5]; at 100.0 µM,99% (active)
same,growth inhibition,[6]; at 1.2 µM,6%
same,growth inhibition,[6]; at 3.7 µM,30%
same,growth inhibition,[6]; [17],-9%
same,growth inhibition,[6]; at 11.0 µM,75% (active)
same,growth inhibition,[6]; at 33.0 µM,100% (active)
same,growth inhibition,[6]; [18],68%
same,growth inhibition,[6]; at 50.0 µM,84.3% (active)
same,growth inhibition,[6]; at 100.0 µM,100% (active)
same,growth inhibition,[15]; at 1.2 µM,17%
same,growth inhibition,[15]; at 3.7 µM,34%
same,growth inhibition,[15]; at 11.0 µM,73% (active)
same,growth inhibition,[15]; at 33.0 µM,98% (active)
same,growth inhibition,[15]; at 100.0 µM,99% (active)
same,growth inhibition,[7]; [17],-20%
same,growth inhibition,[7]; [18],68%
same,growth inhibition,[7]; at 50.0 µM,92.5% (active)
same,growth inhibition,[10]; at 1.2 µM,8%
same,growth inhibition,[10]; at 3.7 µM,25%
same,growth inhibition,[10]; [17],-26%
same,growth inhibition,[10]; at 11.0 µM,63%
same,growth inhibition,[10]; at 33.0 µM,97% (active)
same,growth inhibition,[10]; [18],88% (active)
same,growth inhibition,[10]; at 50.0 µM,98.3% (active)
same,growth inhibition,[10]; at 100.0 µM,99% (active)
same,growth inhibition,[11]; at 1.2 µM,-2%
same,growth inhibition,[11]; at 3.7 µM,1%
same,growth inhibition,[11]; at 11.0 µM,23%
same,growth inhibition,[11]; at 33.0 µM,58%
same,growth inhibition,[11]; at 100.0 µM,87% (active)
same,growth inhibition,[12]; at 1.2 µM,9%
same,growth inhibition,[12]; at 3.7 µM,22%
same,growth inhibition,[12]; at 11.0 µM,47%
same,growth inhibition,[12]; at 33.0 µM,89% (active)
same,growth inhibition,[12]; at 100.0 µM,98% (active)
same,growth inhibition,[13]; at 1.2 µM,16%
same,growth inhibition,[13]; at 3.7 µM,45%
same,growth inhibition,[13]; at 11.0 µM,94% (active)
same,growth inhibition,[13]; at 33.0 µM,99% (active)
same,growth inhibition,[13]; at 100.0 µM,99% (active)
same,growth inhibition,[14]; [17],36%
same,growth inhibition,[14]; [18],95% (active)
same,growth inhibition,[14]; at 50.0 µM,98% (active)
same,growth inhibition,[16]; at 1.2 µM,27%
same,growth inhibition,[16]; at 3.7 µM,52%
same,growth inhibition,[16]; at 11.0 µM,87% (active)
same,growth inhibition,[16]; at 33.0 µM,97% (active)
same,growth inhibition,[16]; at 100.0 µM,99% (active)
